Screens deposited in PubChem by several laboratories.
Only some compounds are listed: those with a hit (about 2.3% of all), similar ones and a draw of the others.
Bim-Mcl-1 = inhibitors of Bim-Mcl-1 interaction, human | Bead-based flow cytometry, Bim peptide-Mcl-1 binding | inhibition, % at 10 µM | actives 0.1% (n = 190,000) | AID 1009; in the data active = inhibition above about 40%
Target sequence (Q07820 whole entry, looked up): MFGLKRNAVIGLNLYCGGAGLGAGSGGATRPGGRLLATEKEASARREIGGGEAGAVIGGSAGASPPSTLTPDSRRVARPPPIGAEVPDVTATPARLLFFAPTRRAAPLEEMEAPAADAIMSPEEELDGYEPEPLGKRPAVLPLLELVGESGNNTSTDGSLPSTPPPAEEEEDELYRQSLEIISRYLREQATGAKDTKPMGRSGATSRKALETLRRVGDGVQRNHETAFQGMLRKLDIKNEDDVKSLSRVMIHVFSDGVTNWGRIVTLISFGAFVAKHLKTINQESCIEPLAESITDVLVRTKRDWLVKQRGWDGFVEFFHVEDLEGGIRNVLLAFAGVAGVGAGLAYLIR
Mcl1-Bid inh = disrupts binding of human Mcl-1 to Bid peptide | Q07820 | actives 0.97% (n = 220,000) | inhibition, % at 21.7 µM | TR-FRET Mcl-1/Bid-Dy647 peptide binding, 1536-well;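 active = compounds that cut the binding signal by more than half at the single screening dose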;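 also: His-tagged Mcl-1 with europium anti-His antibody binding Bid BH3 peptide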
GLD-1 RNA inh = GLD-1-TGE RNA interaction inhibition (C. elegans); Q17339; purified GLD-1 + fluorescein TGE RNA, fluorescence polarization; inhibition, % at 5.96 µM; actives 0.44% (n = 320,000); AID 2280;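 active = percent inhibition above a per-plate cutoff, the plate mean of test compounds plus 3 SD, cut at about 30% in these data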
Target sequence (Q17339 whole entry, looked up): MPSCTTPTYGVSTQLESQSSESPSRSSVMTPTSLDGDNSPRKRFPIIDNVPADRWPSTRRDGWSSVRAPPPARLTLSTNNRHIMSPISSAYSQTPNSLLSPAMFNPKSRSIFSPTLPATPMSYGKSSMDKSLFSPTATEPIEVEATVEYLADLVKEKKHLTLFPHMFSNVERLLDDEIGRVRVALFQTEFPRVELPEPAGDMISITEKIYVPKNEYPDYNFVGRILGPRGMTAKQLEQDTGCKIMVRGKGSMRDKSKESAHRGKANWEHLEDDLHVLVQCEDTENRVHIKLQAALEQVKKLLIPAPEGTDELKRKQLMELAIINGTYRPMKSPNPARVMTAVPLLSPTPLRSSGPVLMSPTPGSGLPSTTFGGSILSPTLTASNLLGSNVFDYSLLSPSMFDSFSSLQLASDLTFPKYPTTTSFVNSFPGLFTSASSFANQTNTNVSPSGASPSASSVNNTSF
Mcl1 Noxa PPI = disrupts binding of human Mcl-1 to Noxa peptide. inhibition, % at 21.7 µM. Q07820. TR-FRET Mcl-1/Noxa peptide binding, 2 h. actives 1.5% (n = 220,000);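 active = compounds that cut the protein-peptide binding signal by more than 50% relative to plate controls in a single-dose test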;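 also: His-tagged Mcl-1 with rhodamine Noxa BH3 peptide and terbium anti-His antibody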
BCLXL inh = Bcl-xL (human) inhibition; Q07817; GST-Bcl-xL / FITC-Bim BH3 peptide fluorescence polarization; inhibition, % at 10.9 µM; actives 0.7% (n = 320,000);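 active = inhibition above the mean of all tested compounds plus 3 SD, cutoff set per campaign, cut at about 30% in these data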;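 also: inhibitors lower millipolarization by displacing the labeled peptide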
MCL1-BIM inh = disrupts human MCL1 binding to BIM-BH3 peptide; Q07820; actives 0.68% (n = 320,000); inhibition, % at 10.9 µM; AID 2057; GST-MCL1 / FITC-Bim-BH3 fluorescence polarization;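 active = inhibition above the mean inhibition of all tested compounds plus 3 SD, set per campaign, cut at about 40% in these data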;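 also: higher means more loss of mP so more displacement of Bim peptide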
Large screens that a line does not name were inactive.

COc1ccc(-n2c(SCC(=O)C(C)(C)C)nc3c(sc(=S)n3-c3ccccc3)c2=O)c(OC)c1	none (no result: Bim-Mcl-1, Mcl1-Bid inh, Mcl1 Noxa PPI)
O=C(Nc1ccc(NC(=O)c2cccs2)c(Cl)c1)c1cccs1	none (no result: Bim-Mcl-1, Mcl1-Bid inh, Mcl1 Noxa PPI)
COc1ccc(CNCCC2(Cc3ccccc3)CC(C)N(C)CC2C)cc1OC (stereo unspecified)	none
COc1ccc(/C=N/NC(=O)CCN2CCN(c3ccccc3)CC2)c(OC)c1OC	none
Cc1cc(C)c(Nc2cc(S(=O)(=O)O)c(N)c3c2C(=O)c2ccccc2C3=O)c(C)c1	Mcl1-Bid inh 94.2, Mcl1 Noxa PPI 106.7, BCLXL inh 31.5, MCL1-BIM inh 52.0
COc1ccc(C2C=C(c3ccccc3)Nc3nc(CCCO)nn32)cc1 (stereo unspecified)	none
CCC[n+]1c2ccccc2cc2ccccc21	BCLXL inh 36.5 (no result: Bim-Mcl-1, Mcl1-Bid inh, Mcl1 Noxa PPI)
CCOC(=O)/C=C(\C)Sc1cc(O)c2ccccc2c1O	Mcl1 Noxa PPI 88 (no result: Bim-Mcl-1, GLD-1 RNA inh, BCLXL inh, MCL1-BIM inh)
COC(=O)[C@@]1(Cc2ccc(F)cc2)[C@H]2c3cc(C(=O)N4CCCC4)n(CCc4ccc(O)c(O)c4)c3C[C@H]2CN1C(=O)c1ccccc1	Mcl1 Noxa PPI 65
Cc1ccc(/C=C/C(=O)NCc2ccc(S(N)(=O)=O)cc2)o1	Mcl1 Noxa PPI 52.9 (no result: GLD-1 RNA inh, BCLXL inh, MCL1-BIM inh)
CN(C)c1ccc(NC(=O)c2ccc(COc3cccc(Cl)c3)o2)cc1	Mcl1 Noxa PPI 85.2
CCOC(=O)N1CCN(CC(=O)c2ccc(O)cc2O)CC1	GLD-1 RNA inh 41 (no result: Bim-Mcl-1, Mcl1-Bid inh, Mcl1 Noxa PPI)
CCCCn1c(NCc2ccc(N(C)C)cc2)nc2ccccc21	Mcl1 Noxa PPI 89 (no result: Bim-Mcl-1)
CC/C(=N/NC(=O)c1ccc2c(c1)OCO2)c1ccccc1O	none (no result: Bim-Mcl-1, Mcl1-Bid inh, Mcl1 Noxa PPI)
CN(CC(=O)Nc1ccccc1Cl)C(=O)CCc1nc2ccccc2c(=O)[nH]1	BCLXL inh 30.7 (no result: Bim-Mcl-1, Mcl1-Bid inh, Mcl1 Noxa PPI)
CC(=O)Nc1ccc(S(=O)(=O)NCc2ccccn2)cc1	Mcl1-Bid inh 91
CCc1ccc(NC(=O)c2ccnc(C(C)(C)C)c2)cc1	Mcl1-Bid inh 101
CCOC(=O)N1CCC(NC(=O)c2cccc3c2C(=O)N(c2ccc(OC)cc2)C3)CC1	Mcl1 Noxa PPI 55.7
COc1cc(/C=N/N(C)c2ccccc2)ccc1O	Mcl1 Noxa PPI 56
COc1ccc(CNC(=O)COC(=O)c2cc(-c3ccco3)nc3ccccc23)cc1	Mcl1 Noxa PPI 88.9 (no result: GLD-1 RNA inh, BCLXL inh, MCL1-BIM inh)
CCNS(=O)(=O)c1ccc(CCC(=O)Nc2ccc3c(c2)OCCO3)cc1	none (no result: Bim-Mcl-1, Mcl1-Bid inh, Mcl1 Noxa PPI)
O=C1c2sc3nc4n(c(=O)c3c2CCC1Br)CCCCC4 (stereo unspecified)	BCLXL inh 30 (no result: Mcl1 Noxa PPI)
O=C(Nc1ccc(N2CCOCC2)cc1)Nc1ccc2nsnc2c1	Mcl1 Noxa PPI 61
CCOC(=O)NC(=O)/C(C#N)=C/c1ccc(N(C)C)cc1	Mcl1-Bid inh 82 (no result: Bim-Mcl-1)
Cc1ccc(C2=NCCn3nc4cc(C(F)(F)F)ccc4c32)cc1	none (no result: Bim-Mcl-1, Mcl1-Bid inh, Mcl1 Noxa PPI)
CN(CCc1ccccn1)C(=O)CCC1CCCN(C(=O)NC2CCCCC2)C1 (stereo unspecified)	Bim-Mcl-1 57
CCN(c1ccc(NS(=O)(=O)c2cc(Cl)ccc2Cl)cc1)C(C)C	none
CCOc1ccccc1OCCCC(=O)NNC(=O)c1cc(C)oc1C	none (no result: Bim-Mcl-1, Mcl1-Bid inh, Mcl1 Noxa PPI)
CCCCn1nc(C(=O)Nc2nc3c(s2)CCCC3)c2ccccc2c1=O	none
CCN(CC)CCOc1cc2c(nn1)Oc1ccccc1N2C	Mcl1-Bid inh 54
O=C(NCCc1ccccc1)C1CCN(S(=O)(=O)c2ccc(-c3nn[nH]n3)cc2)CC1	Mcl1-Bid inh 88
O=C(CS(=O)(=O)c1ccccc1)Nc1cccnc1	none
COCCn1c(SCC(=O)NC(=O)NCc2ccccc2)nc2ccccc21	Mcl1-Bid inh 56
COc1cc2c(cc1NC(=O)CSc1ccccc1)oc1ccccc12	none
CC(CC(=O)O)CC(=O)Nc1ccc(Br)cc1 (stereo unspecified)	none (no result: Bim-Mcl-1)
CC(C)NC(=O)c1sc2nc(-c3cccs3)cc(-c3cccs3)c2c1N	Mcl1 Noxa PPI 52
CCn1c(=N)n(CC(O)c2ccco2)c2ccccc21 (stereo unspecified)	none
Cc1ccc(C)c(N2N=C(C(=O)N(CC(C)C)c3c(N)n(Cc4ccccc4)c(=O)[nH]c3=O)CCC2=O)c1	GLD-1 RNA inh 61.3 (no result: Bim-Mcl-1, Mcl1-Bid inh, Mcl1 Noxa PPI)
CCOc1ccc(Nc2ncnc3c2cnn3C)cc1	none (no result: Bim-Mcl-1, Mcl1-Bid inh, Mcl1 Noxa PPI)
COc1cc2c(=O)n(Cc3ccccc3)c(=O)n(CC(=O)NCc3ccco3)c2cc1OC	Mcl1-Bid inh 52 (no result: GLD-1 RNA inh, BCLXL inh, MCL1-BIM inh)
COc1ccc2nc3ccccc3nc2c1N	Mcl1 Noxa PPI 55 (no result: Bim-Mcl-1)
O=C1C=Cc2ccccc2/C1=C/c1[nH]c(=O)[nH]c1O	Mcl1 Noxa PPI 60 (no result: Bim-Mcl-1)
CCCCCCc1ccc(N2C[C@H](C)[C@@H](CC(=O)NCc3ccccc3)C2=O)cc1	GLD-1 RNA inh 41 (no result: Bim-Mcl-1, Mcl1-Bid inh, Mcl1 Noxa PPI)
CCCNC(=O)CCCN1C(=O)c2ccccc2Sc2ncccc21	none (no result: Bim-Mcl-1, Mcl1-Bid inh, Mcl1 Noxa PPI)
CC(=O)c1ccc(NC(=O)CSc2nnc(-c3ccco3)c(-c3ccco3)n2)cc1	Mcl1 Noxa PPI 79
O=c1cc(-c2ccc(O)cc2)oc2c1ccc1ccccc12	none (no result: Bim-Mcl-1, Mcl1-Bid inh, Mcl1 Noxa PPI)
CC(C)N1C(=O)/C(=C\c2nc3ccccc3c(=O)n2-c2ccccc2)c2ccccc21	none
CC1(C)CC(=O)C(C=Nc2cccc(/N=C/C3=C(O)CC(C)(C)CC3=O)n2)=C(O)C1	Mcl1 Noxa PPI 84.7 (no result: GLD-1 RNA inh, BCLXL inh, MCL1-BIM inh)
COc1ccc(C(=O)/C=C/c2ccc(N3CCCCC3)c([N+](=O)[O-])c2)c(OC)c1	none
O=C1CN(C(=O)CCN2CCOCC2)C(c2ccccc2)c2cc(Br)ccc2N1 (stereo unspecified)	Bim-Mcl-1 44
Nn1c(SCC(=O)Nc2cccnc2Cl)nnc1-c1ccccc1	none (no result: Bim-Mcl-1, Mcl1-Bid inh, Mcl1 Noxa PPI)
CCOC(=O)/C=C(\C)Sc1cc(=O)oc2ccccc12	none
c1ccc(N2CCN(C3CC4CCC3C4)CC2)cc1 (stereo unspecified)	none (no result: Bim-Mcl-1, Mcl1-Bid inh, Mcl1 Noxa PPI)
CCc1c(C)nc2ncnn2c1N1CCC(C(=O)Nc2ccccc2)CC1	none
C=CCOC(=O)c1cc(-c2ccc(/C=C3\C(=O)NC(=O)C(C#N)=C3C)o2)ccc1Cl	Mcl1-Bid inh 99, Mcl1 Noxa PPI 105 (no result: GLD-1 RNA inh, BCLXL inh, MCL1-BIM inh)
Cc1cc(N2CC(C)OC(C)C2)n2cc(-c3ccccc3)nc2n1 (stereo unspecified)	Mcl1-Bid inh 80.2
COc1ccc(CNC(=O)COC(=O)c2ccc(C(=O)c3ccccc3)cc2)cc1	none (no result: Bim-Mcl-1, Mcl1-Bid inh, Mcl1 Noxa PPI, BCLXL inh, MCL1-BIM inh)
O=C(c1cc(C2CC2)nn1-c1ccccc1)N1CCN(S(=O)(=O)c2c(F)cccc2F)CC1	none (no result: Bim-Mcl-1, Mcl1-Bid inh, Mcl1 Noxa PPI)
